Assay results as given in PubChem BioAssay (EPA / NIEHS).
Values joined by “and” are separate entries in the source; they are usually repeats but may differ in a detail not shown here. Equal entries are not always repeated. Records with an inconclusive call do not appear. Active and inactive are the calls of the source. The calls were made as follows, unless noted: active = hit-call score of the fitted dose curve at least 0.9, where 1 is the maximum; inactive = score below 0.9.

Columns and labels:
[1] = ACEA_ER_80hr: ACEA Biosciences xCELLigence Real-Time Cell Analysis on Estrogen Receptor Agonism for Proliferation (AID 2282667; active = hit-call score of the fitted dose curve at least 0.9, where 1 is the maximum); conditions: T47D proliferation, impedance (xCELLigence), 80 h
Summary of the method: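 Real-time impedance growth kinetics of human T-47D breast cells read 80 h after dosing, gain-of-signal fitted relative to DMSO. Compounds: 1:4 serial series, top final concentration 100 uM, n = 2.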

[2] = APR_HepG2_CellCycleArrest_24hr: Apredica 24-hour HepG2 Assay for Cell Cycle Arrest (AID 2282905); conditions: imaging, actives raise or lower the signal;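 also: cell cycle arrest scored as ratio of 2N to 4N nuclear DNA content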
Summary of the method: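 Readout: Hoechst 33342 nuclear DNA content by high-content fluorescent imaging, six images/well, 20x. Human HepG2 liver cells, 24 hr compound exposure, 0.39–200 uM, final DMSO 0.5% v/v. Gain or loss fitted relative to DMSO baseline.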

[3] = APR_HepG2_NuclearSize_24hr: Apredica 24-hour HepG2 Assay for Nuclear Size (AID 2282907); conditions: high-content imaging, actives raise or lower the signal
Summary of the method: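 Read-out: nuclear diameter from Hoechst 33342 (2 ug/mL) imaging of fixed HepG2 cells, 20x, six fields/well. Compounds ran at 0.39–200 uM for 24 hr, 0.5% DMSO final. Gain or loss was fitted bidirectionally relative to the DMSO baseline.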

[4] = APR_HepG2_CellLoss_24hr: Apredica 24-hour HepG2 Assay for Cell Loss (AID 2282908); conditions: high-content imaging;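 as to AC50: fit in both directions so a hit may be cell loss or gain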
Summary of the method: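 Read-out: Hoechst 33342-stained nuclei counted by automated fluorescence imaging after formaldehyde fixation and Triton permeabilization. Ten concentrations, 0.39 to 200 uM, duplicate wells, 0.5% DMSO final. Gain or loss of signal fitted relative to DMSO baseline.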

[5] = APR_HepG2_MicrotubuleCSK_24hr: Apredica 24-hour HepG2 Assay for Microtubule CSK Stabilty (AID 2282909); conditions: HepG2 microtubule cytoskeleton imaging, actives raise or lower the signal
Summary of the method: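 Read-out: alpha-tubulin immunofluorescence intensity by automated high-content imaging of fixed HepG2 cells after 24 h compound treatment. Ten concentrations, 0.39 to 200 uM, in duplicate; DMSO 0.5% v/v. Taxol positive control; DMSO-normalized bidirectional curve fitting.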

[6] = APR_HepG2_MitoticArrest_24hr: Apredica 24-hour HepG2 Assay for Mitotic Arrest (AID 2282910); conditions: high-content imaging, actives raise or lower the signal
Summary of the method: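 Treatment lasted 24 hr in the human HepG2 line at 0.39–200 uM, solvent held at 0.5% DMSO. Fixed cells were stained with Hoechst 33342 and anti-phospho-histone H3, imaged at 20x, and analysed by gain- or loss-of-signal fitting against DMSO.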

[7] = APR_HepG2_MitoMembPot_24hr: Apredica 24-hour HepG2 Assay for Mitochondrial Membrane Potential (AID 2282911); conditions: imaging, actives raise or lower the signal
Summary of the method: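 Mitochondrial membrane potential imaged via MitoTracker Red CMXRos (250 nM, 30 min pre-fixation) in fixed HepG2 cells with Hoechst nuclear identification. Ten concentrations 0.39–200 uM, 24 h treatment, 0.5% DMSO; CCCP as positive control.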

[8] = APR_HepG2_MitoMass_24hr: Apredica 24-hour HepG2 Assay for Mitochondrial Mass (AID 2282912); conditions: high-content imaging, actives raise or lower the signal
Summary of the method: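 HepG2, 24 hr dosing, 10 concentrations 0.39–200 uM in duplicate, DMSO 0.5% final. MitoTracker Red CMXRos 250 nM, 30 min pre-fix; 3.7% formaldehyde fix. Imaging-based fluorescence intensity; gain/loss fit vs DMSO baseline.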

[9] = APR_HepG2_p53Act_24hr: Apredica 24-hour HepG2 Assay for p53 Activation (AID 2282913); conditions: high-content imaging, actives raise or lower the signal;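 also: p53 protein immunofluorescence averaged per cell in HepG2 with Hoechst nuclei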
Summary of the method: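 Fluorescence imaging of formaldehyde-fixed HepG2 cells labelled for p53 and with Hoechst, 24 h after dosing (0.39–200 uM, duplicate wells, 0.5% v/v DMSO). Signal fitted in both directions relative to DMSO.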

[10] = APR_HepG2_CellCycleArrest_72hr: Apredica 72-hour HepG2 Assay for Cell Cycle Arrest (AID 2282914); conditions: high-content imaging, actives raise or lower the signal
Summary of the method: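 Read-out: nuclear DNA content from Hoechst 33342 high-content imaging (20x, six fields/well) after 3.7% formaldehyde fixation, fitted bidirectionally against DMSO. Treatment was 72 h in HepG2, ten concentrations 0.39–200 uM, duplicate, 0.5% DMSO.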

[11] = APR_HepG2_CellLoss_72hr: Apredica 72-hour HepG2 Assay for Cell Loss (AID 2282915); conditions: high-content imaging
Summary of the method: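 HepG2 cells were exposed for 72 hr to compounds at 0.39–200 uM (ten concentrations, duplicate) in 0.5% v/v final DMSO. Nuclei were stained with Hoechst 33342 after 3.7% formaldehyde fixation, imaged at 20x, and counted; fits bidirectional versus DMSO.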

[12] = APR_HepG2_CellCycleArrest_1hr: Apredica 1-hour HepG2 Assay for Cell Cycle Arrest (AID 2282666); conditions: high-content imaging, actives raise or lower the signal
Summary of the method: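 Cell cycle arrest scored from nuclear DNA content (Hoechst 33342) using high-content imaging of fixed HepG2 cells after 1 h treatment across 0.39–200 uM, in duplicate. Gain or loss fitted relative to 0.5% DMSO.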

[13] = APR_HepG2_CellLoss_1hr: Apredica 1-hour HepG2 Assay for Cell Loss (AID 2282668); conditions: high-content imaging;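 also: curves fitted both ways against DMSO so gain or loss of cells counts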
Summary of the method: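 Cell number comes from high-content imaging of Hoechst-labelled nuclei in fixed HepG2 cells. Cells were exposed for 1 h to ten concentrations from 0.39 to 200 uM in 0.5% DMSO. Gain or loss was fitted against DMSO controls.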

[14] = APR_HepG2_MicrotubuleCSK_1hr: Apredica 1-hour HepG2 Assay for Microtubule CSK Stabilty (AID 2282669); conditions: HepG2 microtubule cytoskeleton imaging, actives raise or lower the signal
Summary of the method: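 Alpha-tubulin immunofluorescence, imaged by automated high-content microscopy with Hoechst nuclear segmentation, measured cytoskeletal change after 1 h dosing of HepG2 at 0.39–200 uM in 0.5% DMSO. Activity fitted in both directions relative to DMSO.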

[15] = APR_HepG2_NuclearSize_1hr: Apredica 1-hour HepG2 Assay for Nuclear Size (AID 2282670); conditions: high-content imaging, actives raise or lower the signal
Summary of the method: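 Nuclear size measured by high-content imaging of Hoechst 33342 nuclear stain after formaldehyde fixation; human HepG2 line exposed 1 hr to compounds at 0.39–200 uM in 0.5% DMSO, with bidirectional curve fitting relative to DMSO.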

[16] = APR_HepG2_MitoticArrest_1hr: Apredica 1-hour HepG2 Assay for Mitotic Arrest (AID 2282672); conditions: high-content imaging, actives raise or lower the signal
Summary of the method: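 Ten-point concentration series (0.39 to 200 uM, duplicates, 0.5% v/v DMSO) applied to human HepG2 liver cells for 1 hr. High-content imaging of phospho-histone H3 and Hoechst-stained nuclei after fixation and permeabilization; DMSO-normalised bidirectional fit.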

[17] = APR_HepG2_P-H2AX_1hr: Apredica 1-hour HepG2 Assay for H2AX Phosphorylation (AID 2282673); conditions: high-content imaging, actives raise or lower the signal
Summary of the method: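 Phospho-H2A.x immunofluorescence (1:200, FITC secondary) plus Hoechst nuclear stain, quantified by high-content imaging in HepG2 after 1 hr compound exposure. Ten concentrations, 0.39 to 200 uM, in duplicate with 0.5% DMSO; fit both directions against DMSO.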

[18] = APR_HepG2_MitoMass_1hr: Apredica 1-hour HepG2 Assay for Mitochondrial Mass (AID 2282674); conditions: high-content imaging, actives raise or lower the signal
Summary of the method: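 Mitochondrial mass is taken from MitoTracker Red CMXRos (250 nM, 30 min, pre-fixation) fluorescence imaged at 20x in HepG2 cells. Exposure lasted 1 hr across ten concentrations, 0.39 to 200 uM, 0.5% DMSO; DMSO baseline, bidirectional fitting.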

[19] = APR_HepG2_MitoMembPot_1hr: Apredica 1-hour HepG2 Assay for Mitochondrial Membrane Potential (AID 2282675); conditions: imaging, actives raise or lower the signal
Summary of the method: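 Mitochondrial membrane potential read as MitoTracker Red CMXRos intensity by automated imaging of fixed HepG2 cells. Dye at 250 nM for 30 min pre-fixation; compounds 0.39 to 200 uM for 1 hour, duplicate wells, 0.5% DMSO.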

[20] = APR_HepG2_StressKinase_1hr: Apredica 1-hour HepG2 Assay for Stress Kinase (AID 2282906); conditions: HepG2 stress kinase (phospho-c-Jun) imaging, actives raise or lower the signal
Summary of the method: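 High-content imaging of phospho-c-Jun immunostaining (with Hoechst nuclear identification) after a 1 h exposure of HepG2 cells to 10 concentrations from 0.39 to 200 uM, final DMSO 0.5%. Fitted bidirectionally against DMSO.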

Measured: AC50

O=S(=O)(O)C(F)(F)C(F)(F)C(F)(F)C(F)(F)F
inactive: [1] | [2] | [3] | [4] | [5] | [6] | [7] | [8] | [9] | [10] | [11]

ClC1=C(Cl)[C@]2(Cl)[C@@H]3[C@H]4C[C@H]([C@@H]5O[C@H]45)[C@@H]3[C@@]1(Cl)C2(Cl)Cl
inactive: [2] | [3] | [4] | [5] | [6] | [8] | [9] | [10] | [11]
active: [1] 50 µM | [7] 59.3 µM

CC(C)(O)C(=O)Nc1ccc([N+](=O)[O-])c(C(F)(F)F)c1
active: [1] 38.5 µM and 68.7 µM
inactive: [2] | [3] | [4] | [5] | [6] | [7] | [8] | [9] | [10] | [11]

O=NN(c1ccccc1)c1ccccc1
inactive: [1] | [2] | [3] | [4] | [5] | [6] | [7] | [8] | [9] | [10] | [11]

OCC(O)CO
inactive: [1]

O=C(NC(=O)c1c(F)cccc1F)Nc1cc(Cl)c(OC(F)(F)C(F)F)c(Cl)c1
inactive: [1] | [2] | [3] | [4] | [5] | [6] | [7] | [8] | [9] | [10] | [11]

Cc1ccccc1O
inactive: [1] | [2] | [3] | [4] | [5] | [6] | [7] | [8] | [9] | [10] | [11]

C=CC(=O)NCNC(=O)C=C
inactive: [1] | [2] | [3] | [4] | [5] | [6] | [7] | [8] | [9] | [10] | [11]

Cc1cccc(C)c1N
inactive: [1] | [2] | [3] | [4] | [5] | [6] | [7] | [8] | [9] | [10] | [11]

CCCCCCCCCc1ccc(O)cc1
inactive: [1] | [2] | [3] | [4] | [5] | [6] | [7] | [8] | [9] | [10] | [11]

Cc1ccc(O)c(C)c1
inactive: [1] | [2] | [3] | [4] | [5] | [6] | [7] | [8] | [9] | [10] | [11]

CCC(C)c1cc([N+](=O)[O-])cc([N+](=O)[O-])c1O (stereo not given)
active: [2] 49.6 µM | [7] 100 µM | [10] 75.8 µM | [11] 51 µM
inactive: [1] | [3] | [4] | [5] | [6] | [8] | [9]

CCSC(=O)N(CC)C1CCCCC1
not listed: [1] | [9]
inactive: all other assays above

COS(=O)(=O)OC
inactive: [1] | [2] | [3] | [4] | [5] | [6] | [7] | [8] | [9] | [10] | [11]

CC1=C2C[C@H]3[C@@H](CC=C4C[C@@H](O)CC[C@@]43C)[C@@H]2CC[C@]12O[C@@H]1C[C@H](C)CN[C@H]1[C@H]2C
inactive: [1] | [2] | [3] | [5] | [7] | [9] | [10]
active: [4] 20.2 µM | [6] 23.8 µM | [8] 35.4 µM | [11] 25.3 µM

Sc1ccccc1
inactive: [1]

C1CC2OC2CC1C1CO1 (stereo not given)
inactive: [1] | [2] | [3] | [4] | [5] | [6] | [7] | [8] | [9] | [10] | [11]

O=C(O)C(F)(F)C(F)(F)C(F)(F)C(F)(F)C(F)(F)C(F)(F)C(F)(F)C(F)(F)C(F)(F)F
active: [3] 130 µM | [4] 108 µM | [6] 106 µM | [8] 109 µM | [9] 97.4 µM | [10] 66.8 µM | [11] 96 µM
inactive: [1] | [2] | [5] | [7]
